In PubChem BioAssay (Tox21):
Several values for one entry are separate records, joined by “and”; a condition that tells them apart may be missing. Identical values can stand only once. Inconclusive results are not listed. Entries that show only a call come without a potency. Some compounds were tested as several samples or in several runs, with calls that do not always agree. Activity calls are given as the source filed them. Unless noted, calls come from the whole dose curve; as a rule, active = well fitted curve in the direction sought with a large enough effect in the repeat runs; inconclusive = weak or mixed curves; inactive = no such curve, though single readings can be large; an effect the other way counts as inactive or inconclusive.

How the values were obtained:
[1] = biological target: Acetylcholinesterase (Homo sapiens) (UniProt P22303); assay: Acetylcholinesterase (AChE) small molecule antagonists: enzyme-based qHTS assay with human liver microsomes (AID 1347399; calls by dose curve; note: nearly all actives have a fitted effect of over 60% in size); conditions: Potency: qHTS inhibition
Summary of the method: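 Recombinant human AChE (50 mU/mL in the enzyme mix) and human liver microsomes (0.25 mg/mL final) were preincubated with compound and NADPH (0.25 mg/mL final) for 30 min at 37 C. Acetylthiocholine/DTNB was then added; thiocholine was read colorimetrically after 10 min at room temperature.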

[2] = biological target: Cytochrome P450 2D6 (Homo sapiens) (UniProt P10635); assay: Cytochrome P450 Family 2 Subfamily D Member 6 (CYP2D6) small molecule antagonists: luciferase reporter qHTS assay (AID 1671196); note: nearly all actives have a fitted effect of over 50% in size
Summary of the method: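 Chemicals tested for interference with CYP2D6 activity; proluciferin substrate, NADPH regeneration, 1 h at room temperature, luminescent detection.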

[3] = biological target: Cytochrome P450 2C19 (Homo sapiens) (UniProt P33261); assay: Cytochrome P450 Family 2 Subfamily C Member 19 (CYP2C19) small molecule antagonists: luciferase reporter qHTS assay (AID 1671197); note: nearly all actives have a fitted effect of over 65% in size
Summary of the method: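 P450-Glo CYP2C19 system: enzyme-substrate mix with compound 10 min at room temperature, then NADPH regeneration solution, 1 h at 37C. Proluciferin-to-luciferin conversion detected by luminescence after 20 min with detection reagent; ketoconazole as positive control.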

[4] = biological target: Cytochrome P450 2C9 (Homo sapiens) (UniProt P11712); assay: Cytochrome P450 Family 2 Subfamily C Member 9 (CYP2C9) small molecule antagonists: luciferase reporter qHTS assay (AID 1671198); note: nearly all actives have a fitted effect of over 50% in size
Summary of the method: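 Enzyme-substrate mix preincubated with compound 10 min at room temperature; reaction started with NADPH regeneration solution, 1 h 37C. Luminescent luciferin product read after 20 min detection reagent.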

[5] = biological target: Cytochrome P450 1A2 (Homo sapiens) (UniProt P05177); assay: Cytochrome P450 Family 1 Subfamily A Member 2 (CYP1A2) small molecule antagonists: luciferase reporter qHTS assay (AID 1671199); note: nearly all actives have a fitted effect of over 50% in size
Summary of the method: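 Read-out is luminescence from luciferin detection reagent (20 min) proportional to CYP1A2 activity; compounds in DMSO preincubated 10 min with enzyme and proluciferin substrate, then NADPH regeneration solution, 1 h, room temperature.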

[6] = biological target: Voltage-gated inwardly rectifying potassium channel KCNH2 (Homo sapiens) (UniProt Q12809); assay: Human Ether-a-go-go-Related Gene (hERG) channel small molecule antagonists: fluorescence cell-based qHTS assay (AID 1671200); note: nearly all actives have a fitted effect of over 50% in size
Summary of the method: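 Read-out: thallium influx as a surrogate for potassium, tracked as fluorescence (480 nm ex/540 nm em) every second for 2 min after Stimulus Buffer addition in dye-loaded hERG-U2OS cells.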

[7] = biological target: Cytochrome P450 3A4 (Homo sapiens) (UniProt P08684); assay: Cytochrome P450 Family 3 Subfamily A Member 4 (CYP3A4) small molecule antagonists: luciferase reporter qHTS assay (AID 1671201); note: nearly all actives have a fitted effect of over 50% in size
Summary of the method: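 Luminescent readout (RLU) proportional to CYP3A4 activity, from luciferin generated off a proluciferin substrate. Enzyme–substrate mix plus compound 10 min at room temp, NADPH regeneration 1 h, detection reagent 20 min.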
Potency is the fitted concentration of half-maximal effect.

Chain of Acetylcholinesterase (Homo sapiens) (P22303 whole entry, looked up): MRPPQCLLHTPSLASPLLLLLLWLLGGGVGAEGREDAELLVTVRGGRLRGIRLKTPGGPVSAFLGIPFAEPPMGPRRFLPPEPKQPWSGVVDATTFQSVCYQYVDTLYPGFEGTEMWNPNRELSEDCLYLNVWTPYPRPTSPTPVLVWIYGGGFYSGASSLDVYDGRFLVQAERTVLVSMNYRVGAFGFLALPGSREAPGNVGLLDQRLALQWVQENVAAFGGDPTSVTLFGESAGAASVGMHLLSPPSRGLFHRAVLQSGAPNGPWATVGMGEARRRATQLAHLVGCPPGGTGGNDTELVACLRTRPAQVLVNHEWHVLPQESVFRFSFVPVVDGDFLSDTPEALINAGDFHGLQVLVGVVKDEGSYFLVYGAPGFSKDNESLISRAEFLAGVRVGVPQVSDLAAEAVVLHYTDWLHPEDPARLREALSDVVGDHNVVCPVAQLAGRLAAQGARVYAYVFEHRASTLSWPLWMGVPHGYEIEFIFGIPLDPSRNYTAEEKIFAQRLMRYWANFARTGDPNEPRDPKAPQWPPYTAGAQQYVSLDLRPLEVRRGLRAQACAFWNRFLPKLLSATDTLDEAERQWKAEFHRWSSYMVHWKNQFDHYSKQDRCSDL
Chain of Cytochrome P450 2D6 (Homo sapiens) (P10635 whole entry, looked up): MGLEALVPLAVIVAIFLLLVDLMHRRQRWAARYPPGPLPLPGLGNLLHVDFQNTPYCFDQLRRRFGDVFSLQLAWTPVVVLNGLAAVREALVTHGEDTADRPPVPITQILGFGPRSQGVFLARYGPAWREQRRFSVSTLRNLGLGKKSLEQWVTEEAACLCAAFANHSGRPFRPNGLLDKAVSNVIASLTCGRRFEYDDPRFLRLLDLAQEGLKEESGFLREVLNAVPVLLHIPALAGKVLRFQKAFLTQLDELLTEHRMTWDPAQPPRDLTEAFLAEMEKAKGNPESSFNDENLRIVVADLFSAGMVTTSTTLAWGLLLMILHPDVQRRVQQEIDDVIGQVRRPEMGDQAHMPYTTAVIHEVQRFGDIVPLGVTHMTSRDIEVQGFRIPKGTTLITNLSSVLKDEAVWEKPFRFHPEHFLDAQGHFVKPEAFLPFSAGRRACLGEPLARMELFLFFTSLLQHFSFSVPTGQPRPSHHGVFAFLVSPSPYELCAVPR
Chain of Cytochrome P450 1A2 (Homo sapiens) (P05177 whole entry, looked up): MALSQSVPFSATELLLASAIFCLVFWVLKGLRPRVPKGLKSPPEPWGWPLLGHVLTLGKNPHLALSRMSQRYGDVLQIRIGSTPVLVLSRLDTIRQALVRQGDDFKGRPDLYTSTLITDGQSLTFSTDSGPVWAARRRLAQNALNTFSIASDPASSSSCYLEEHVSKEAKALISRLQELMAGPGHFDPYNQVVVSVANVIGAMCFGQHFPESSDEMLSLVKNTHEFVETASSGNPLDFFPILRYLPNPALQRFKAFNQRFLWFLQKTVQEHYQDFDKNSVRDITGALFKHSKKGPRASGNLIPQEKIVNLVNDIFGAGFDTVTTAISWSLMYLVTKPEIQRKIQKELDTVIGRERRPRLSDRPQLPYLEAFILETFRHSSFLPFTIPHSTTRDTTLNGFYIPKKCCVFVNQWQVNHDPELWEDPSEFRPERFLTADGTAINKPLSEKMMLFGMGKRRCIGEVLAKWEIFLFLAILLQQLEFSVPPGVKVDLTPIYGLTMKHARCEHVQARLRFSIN
Chain of Cytochrome P450 3A4 (Homo sapiens) (P08684 whole entry, looked up): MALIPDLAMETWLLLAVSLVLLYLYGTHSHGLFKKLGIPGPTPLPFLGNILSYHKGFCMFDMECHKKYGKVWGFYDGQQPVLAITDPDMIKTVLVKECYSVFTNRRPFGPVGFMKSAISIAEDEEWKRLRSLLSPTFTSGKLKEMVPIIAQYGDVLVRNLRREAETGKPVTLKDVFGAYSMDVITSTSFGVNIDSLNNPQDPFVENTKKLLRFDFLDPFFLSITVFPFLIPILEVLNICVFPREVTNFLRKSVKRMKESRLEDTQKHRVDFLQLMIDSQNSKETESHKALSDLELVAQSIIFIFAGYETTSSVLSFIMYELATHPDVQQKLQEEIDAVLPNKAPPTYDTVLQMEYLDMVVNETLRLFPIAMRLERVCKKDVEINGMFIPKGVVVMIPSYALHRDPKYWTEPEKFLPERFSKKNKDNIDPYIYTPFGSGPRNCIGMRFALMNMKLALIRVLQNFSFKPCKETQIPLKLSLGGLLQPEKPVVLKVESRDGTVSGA
Chain of Voltage-gated inwardly rectifying potassium channel KCNH2 (Homo sapiens) (Q12809 whole entry, looked up): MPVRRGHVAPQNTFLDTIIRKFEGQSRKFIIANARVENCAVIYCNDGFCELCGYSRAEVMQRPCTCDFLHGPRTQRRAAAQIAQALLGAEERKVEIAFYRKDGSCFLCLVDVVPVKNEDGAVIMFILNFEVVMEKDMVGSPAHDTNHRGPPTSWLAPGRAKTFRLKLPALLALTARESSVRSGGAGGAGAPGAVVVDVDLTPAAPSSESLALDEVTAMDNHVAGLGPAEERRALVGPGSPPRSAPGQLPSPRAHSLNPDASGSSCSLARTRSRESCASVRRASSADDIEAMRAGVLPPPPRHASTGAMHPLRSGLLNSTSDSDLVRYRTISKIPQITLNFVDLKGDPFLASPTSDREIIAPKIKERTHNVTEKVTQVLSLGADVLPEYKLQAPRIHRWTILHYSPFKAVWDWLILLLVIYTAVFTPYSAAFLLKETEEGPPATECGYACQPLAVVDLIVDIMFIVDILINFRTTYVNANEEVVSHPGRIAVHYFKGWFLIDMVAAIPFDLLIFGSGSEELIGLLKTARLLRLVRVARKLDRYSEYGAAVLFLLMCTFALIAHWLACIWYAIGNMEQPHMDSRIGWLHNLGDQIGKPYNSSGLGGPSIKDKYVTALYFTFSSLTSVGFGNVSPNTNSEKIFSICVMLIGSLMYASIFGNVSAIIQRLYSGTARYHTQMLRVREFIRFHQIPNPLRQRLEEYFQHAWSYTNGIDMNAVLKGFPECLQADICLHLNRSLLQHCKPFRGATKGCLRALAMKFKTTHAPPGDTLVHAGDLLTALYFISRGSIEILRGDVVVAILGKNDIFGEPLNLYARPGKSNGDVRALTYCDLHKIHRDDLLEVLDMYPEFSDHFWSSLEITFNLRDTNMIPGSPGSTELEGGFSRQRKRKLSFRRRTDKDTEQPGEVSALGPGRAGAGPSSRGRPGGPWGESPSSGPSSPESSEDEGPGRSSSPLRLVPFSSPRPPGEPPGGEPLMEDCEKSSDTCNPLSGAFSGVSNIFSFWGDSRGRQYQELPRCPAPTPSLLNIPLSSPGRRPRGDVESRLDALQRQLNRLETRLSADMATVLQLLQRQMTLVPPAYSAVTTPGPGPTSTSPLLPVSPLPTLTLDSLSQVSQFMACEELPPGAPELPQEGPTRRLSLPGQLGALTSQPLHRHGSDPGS
Chain of Cytochrome P450 2C19 (Homo sapiens) (P33261 whole entry, looked up): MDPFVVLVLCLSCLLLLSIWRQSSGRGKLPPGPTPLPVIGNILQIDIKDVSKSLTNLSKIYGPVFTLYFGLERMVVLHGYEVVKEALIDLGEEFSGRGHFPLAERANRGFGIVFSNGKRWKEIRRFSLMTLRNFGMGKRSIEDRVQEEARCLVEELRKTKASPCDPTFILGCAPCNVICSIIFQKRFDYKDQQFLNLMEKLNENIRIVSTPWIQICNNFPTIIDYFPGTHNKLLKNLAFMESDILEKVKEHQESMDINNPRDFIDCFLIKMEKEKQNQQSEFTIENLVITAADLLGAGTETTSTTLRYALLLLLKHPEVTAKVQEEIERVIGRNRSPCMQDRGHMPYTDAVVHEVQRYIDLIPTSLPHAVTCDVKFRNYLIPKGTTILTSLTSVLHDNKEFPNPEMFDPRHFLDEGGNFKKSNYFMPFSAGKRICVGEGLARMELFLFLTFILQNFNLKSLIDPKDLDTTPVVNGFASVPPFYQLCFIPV
Chain of Cytochrome P450 2C9 (Homo sapiens) (P11712 whole entry, looked up): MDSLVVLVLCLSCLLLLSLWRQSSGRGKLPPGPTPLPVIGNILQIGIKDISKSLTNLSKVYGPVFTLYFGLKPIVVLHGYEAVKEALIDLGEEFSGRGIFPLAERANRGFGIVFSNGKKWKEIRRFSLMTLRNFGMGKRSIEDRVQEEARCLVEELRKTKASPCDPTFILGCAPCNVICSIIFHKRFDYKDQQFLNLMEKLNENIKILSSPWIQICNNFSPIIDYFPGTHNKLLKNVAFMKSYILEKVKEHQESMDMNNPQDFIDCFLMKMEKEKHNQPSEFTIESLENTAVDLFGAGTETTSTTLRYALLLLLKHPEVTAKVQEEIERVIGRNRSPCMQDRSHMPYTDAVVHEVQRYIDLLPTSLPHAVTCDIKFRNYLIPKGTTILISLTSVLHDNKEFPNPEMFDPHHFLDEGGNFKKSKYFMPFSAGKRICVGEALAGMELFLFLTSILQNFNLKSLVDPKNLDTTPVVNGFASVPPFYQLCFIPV

| SMILES | Potency [1] | Potency [2] | Potency [3] | Potency [4] | Potency [5] | Potency [6] | Potency [7] |
| --- | --- | --- | --- | --- | --- | --- | --- |
| Clc1ccccc1-c1nnc(-c2ccccc2Cl)nn1 | inactive | inactive | 31.4 µM (active) and 6.31 µM (active) | inactive | 5.59 µM (active) and 7.08 µM (active) | inactive | inactive |
| COP(=S)(OC)Oc1ccc(S(=O)(=O)N(C)C)cc1 | inactive | 35.6 µM (active) | 79.6 nM (active) and 55 nM (active) | 356 nM (active) and 490 nM (active) | 31.7 µM (active) and inactive | inactive | 7.96 µM (active) and 6.92 µM (active) |
| Cl | – | – | – | – | – | inactive | – |
| CN(C)c1ccccc1 | inactive | inactive | 29 µM (active) and 41.6 µM (active) | inactive | – | inactive | 32.5 µM (active) and inactive |
| Cc1ccc(N=CN(C)C=Nc2ccc(C)cc2C)c(C)c1 | inactive | 31.9 µM (active) and 35.6 µM (active) and 27.5 µM (active) | 79.6 µM (active) and inactive | inactive | 31.9 µM (active) and 35.6 µM (active) and 30.9 µM (active) | inactive | inactive |
| Clc1cccc(Cl)c1 | inactive | inactive | 62.8 µM (active) and inactive | inactive | – | inactive | inactive |
| ClC(Cl)(Cl)c1ccccc1 | inactive | inactive | 89.5 µM (active) and inactive | inactive | inactive | inactive | inactive |
| COc1ccc(CO)cc1 | – | – | – | – | – | inactive | – |
| N#Cc1cccnc1 | inactive | inactive | 38.8 µM (active) and inactive | – | inactive | inactive | inactive |
| Cc1cccc(N=Nc2ccc(N(C)C)cc2)c1 | inactive | inactive | 10.2 µM (active) and 17.8 µM (active) | – | 2.28 µM (active) and 3.56 µM (active) | inactive | inactive |
| Cc1cc(Cl)ccc1N=CN(C)C | – | 35.6 µM (active) | 79.6 µM (active) and inactive | inactive | 22.4 µM (active) and 28.3 µM (active) | inactive | inactive |
| N#CC(c1ccccc1)c1ccccc1 | inactive | inactive | 4.48 µM (active) and 5.03 µM (active) | 22.4 µM (active) and 35.6 µM (active) | – | inactive | inactive |
| [Cl-].[Cl-].[Cl-].[Fe+3] | – | – | – | – | – | inactive | – |
| C=CC(=O)OCC(CC)(COC(=O)C=C)COC(=O)C=C | inactive | 65 µM (active) and 63.3 µM (active) | 16.3 µM (active) and 15.9 µM (active) | 13 µM (active) and 28.3 µM (active) | 39.9 µM (active) | inactive | 818 nM (active) and 2.52 µM (active) |
| OCCOCCO | inactive | inactive | 82.1 µM (active) and inactive | inactive | inactive | inactive | inactive |
| CCCCSP(=O)(SCCCC)SCCCC | 5.51 µM (active) and 5.03 µM (active) | – | 7.78 µM (active) and 2.52 µM (active) | 8.73 µM (active) and 3.17 µM (active) | 21.9 µM (active) and 12.6 µM (active) | inactive | – |
| CC(O)CN(CC(C)O)CC(C)O (centres undefined) | inactive | inactive | inactive | inactive | inactive | inactive | inactive |
| [CH3][Sn]([Cl])([Cl])[Cl] | inactive | 32.4 µM (active) and inactive | inactive | inactive | inactive | inactive | inactive |
| CCOP(=O)(O)OCC (tested in a mixture with another compound) | inactive | 40.3 µM (active) and 886 nM (active) | 79 µM (active) | inactive and 55.9 µM (active) | 79 µM (active) | inactive and 6.12 µM (active) | inactive and 55.9 µM (active) |
| CCCCCCCCCCCCCl | inactive | inactive | inactive | inactive | inactive | inactive | 31.3 µM (active) and inactive |
